Candida biofilm: kills Candida albicans biofilms | hit rate 0.14% among 85,000 | C. albicans biofilm + clotrimazole, Alamar Blue | inhibition, % at 6 µM | AID 834;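 active = inhibition above 20%; inactive = inhibition below 20%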;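 also: preformed 24 hr biofilms exposed to compound for 48 hr; 0% = biofilm without compound and 100% = blank killed by clotrimazole plus chlorhexidine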
ERb coact inh: ER-beta (human) coactivator binding inhibition; TR-FRET ER-beta LBD / SRC1-Cy5 peptide binding; receptor agonist-loaded with 1 µM estradiol; inhibition, % at 25.6 µM; AID 633; hit rate 1.3% among 86,000; Q92731;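 active = compounds whose percent inhibition of the receptor-coactivator binding signal exceeds about 50% in the single-dose screen, limit read from the data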;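 also: 0% = receptor plus peptide wells without compound and 100% = peptide-only wells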
ERa coact inh: blocks coactivator binding to human estrogen receptor alpha; TR-FRET ER-alpha LBD / SRC-1 peptide, estradiol-bound; inhibition, % at 25.6 µM; hit rate 1.7% among 86,000; in the data active = inhibition above about 50%;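 also: 0% = receptor plus peptide control and 100% = peptide only without receptor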
FAK inh: blocks human focal adhesion kinase activity; hit rate 0.84% among 97,000; inhibition, %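 (tested at 7 µM)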; Q05397; AID 727; biochemical FAK kinase activity assay; in the data active = inhibition above about 19%;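 also: 0% = DMSO and 100% = reference compound high control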
Target sequence (Q05397 whole entry, looked up): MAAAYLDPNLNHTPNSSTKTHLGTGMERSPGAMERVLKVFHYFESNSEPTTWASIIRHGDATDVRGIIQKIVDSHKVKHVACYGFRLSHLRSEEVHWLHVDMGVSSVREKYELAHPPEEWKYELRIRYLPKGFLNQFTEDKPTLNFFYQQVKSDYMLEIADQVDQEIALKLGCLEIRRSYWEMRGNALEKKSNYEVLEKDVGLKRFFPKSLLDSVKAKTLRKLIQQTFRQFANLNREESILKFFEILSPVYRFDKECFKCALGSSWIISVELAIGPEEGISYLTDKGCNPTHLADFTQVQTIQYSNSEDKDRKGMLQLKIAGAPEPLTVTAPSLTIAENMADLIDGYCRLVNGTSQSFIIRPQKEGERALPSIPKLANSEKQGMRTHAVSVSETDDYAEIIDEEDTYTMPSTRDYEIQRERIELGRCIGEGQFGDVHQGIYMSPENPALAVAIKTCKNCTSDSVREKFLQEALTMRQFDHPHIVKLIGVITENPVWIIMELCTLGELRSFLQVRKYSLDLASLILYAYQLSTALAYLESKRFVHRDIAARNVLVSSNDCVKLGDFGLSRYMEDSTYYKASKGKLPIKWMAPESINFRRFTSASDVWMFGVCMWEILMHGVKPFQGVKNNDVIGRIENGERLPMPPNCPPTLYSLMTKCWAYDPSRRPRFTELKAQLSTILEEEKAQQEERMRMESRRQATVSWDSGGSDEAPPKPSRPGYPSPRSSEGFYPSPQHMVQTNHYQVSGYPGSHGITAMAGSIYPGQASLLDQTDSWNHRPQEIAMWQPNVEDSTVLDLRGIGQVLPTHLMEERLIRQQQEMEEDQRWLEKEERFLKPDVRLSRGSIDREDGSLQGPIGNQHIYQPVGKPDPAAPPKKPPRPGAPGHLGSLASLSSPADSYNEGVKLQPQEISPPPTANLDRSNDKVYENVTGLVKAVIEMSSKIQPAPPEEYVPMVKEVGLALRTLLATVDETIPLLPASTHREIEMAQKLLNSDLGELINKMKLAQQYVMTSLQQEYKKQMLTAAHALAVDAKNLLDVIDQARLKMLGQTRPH
ERa coact pot: enhances coactivator binding to human estrogen receptor alpha | AID 639 | coactivator binding (% of control), % at 25.6 µM | P03372 | hit rate 1.3% among 86,000 | TR-FRET ERalpha-LBD/SRC-Cy5 coactivator binding, 2 h; 100 = basal binding, no effect; in the data active = activity above about 200%;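 also: binding measured in presence of low estradiol as agonist stimulus; 0% = peptide alone without receptor and 100% = receptor with peptide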
Smad3 FoxH1 inh: blocks human Smad3 binding to FoxH1 peptide; P84022; TR-FRET Smad3/Dy647-FoxH1 peptide binding, europium anti-His; inhibition, % at 25 µM; hit rate 0.29% among 88,000; AID 630;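 active = compounds that reduce the energy-transfer binding signal between the protein and its labelled peptide by more than half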;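 also: 0% = Smad3 plus labelled peptide maximal FRET and 100% = peptide-only background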
Active calls of the source: *; [ ] = dose if it differs, or a comment. Rows were chosen to be rich in hits. Some 3.3% of all compounds tested hit in one or more screens of this group.

COc1cccc(C2C(C(C)=O)=C(O)C(=O)N2Cc2ccco2)c1 (centres undefined) was read as Candida biofilm 6, ERb coact inh -6, ERa coact inh 58*[fluorescence artefact?], FAK inh -5, ERa coact pot 153 and Smad3 FoxH1 inh 8.
`CC1(C)N=C(N)N=C(N)N1c1cccc(OCc2cccc([N+](=O)[O-])c2)c1` gave Smad3 FoxH1 inh 33.
O=C(CSc1cccc(C(F)(F)F)c1)NC(=O)NCc1ccco1 was read as Candida biofilm 8, ERb coact inh 29, ERa coact inh 53*, ERa coact pot 76 and Smad3 FoxH1 inh 2.
Screening COc1cc2c(C#N)c(N3CCOCC3)nc(N)c2c(N)n1 returned Candida biofilm 9, ERb coact inh 75*[fluorescence artefact?], ERa coact inh 1, FAK inh 4, ERa coact pot 95 and Smad3 FoxH1 inh 5.
`CC(C)N1CCc2c(sc(NC(=O)c3ccc(S(=O)(=O)N4CCOCC4)cc3)c2C#N)C1` gave Candida biofilm 10, ERb coact inh -5, ERa coact inh 0, ERa coact pot 88 and Smad3 FoxH1 inh -2.
For CCOC(=O)C1CCN(C(=O)CSc2nnc(-c3ccco3)n2-c2ccccc2)CC1 the results were Candida biofilm 10, ERb coact inh -9, ERa coact inh -1, FAK inh 0, ERa coact pot 107 and Smad3 FoxH1 inh 17.
For Cc1ccc(-n2c(SCC(N)=O)nnc2-c2ccc(S(=O)(=O)N3CCCCC3)cc2)c(C)c1 the results were Candida biofilm 4, ERb coact inh -7, ERa coact inh -4, FAK inh 0, ERa coact pot 90 and Smad3 FoxH1 inh 0.
For Clc1cccc(-c2nnc3sc(-c4ccc5c(c4)OCO5)nn23)c1 the results were Candida biofilm 6, ERb coact inh 44, ERa coact inh 55*, ERa coact pot 199 and Smad3 FoxH1 inh -1.
For O=C(Cc1ccccc1)Nc1cccc(N2CCCC2)c1 the results were Candida biofilm 2, ERb coact inh 28, ERa coact inh 58*[fluorescence artefact?], FAK inh 11, ERa coact pot 43 and Smad3 FoxH1 inh -13.
For C/C(N)=C(/C#N)C(=O)CSc1nnc(SCc2ccc(Cl)cc2)s1 the results were Candida biofilm 9, ERb coact inh 40, ERa coact inh 23, FAK inh 3, ERa coact pot 60 and Smad3 FoxH1 inh 5.
`CN(C)S(=O)(=O)Oc1ccsc1C(=O)Nc1cccc(Cl)c1` gave FAK inh -2.
For CCOC(=O)N1CCN(C(=O)CSc2nc3c(cnn3-c3ccc(Cl)cc3)c(=O)[nH]2)CC1 the results were Candida biofilm 20*, ERb coact inh -6, ERa coact inh -3, ERa coact pot 128 and Smad3 FoxH1 inh 7.
For CCOc1ccc(-n2c(SCC(=O)Nc3nccs3)nc3c(c2=O)SCC3)cc1 the results were Candida biofilm 2, ERb coact inh 48, ERa coact inh 77*[fluorescence artefact?], ERa coact pot 78 and Smad3 FoxH1 inh -11.
Screening CCOC(=O)c1cccc(NC(=O)c2cccs2)c1 returned Candida biofilm 4, ERb coact inh 79*, ERa coact inh -3, FAK inh -3, ERa coact pot 114 and Smad3 FoxH1 inh 10.
COc1ccc(S(=O)(=O)Nc2ccc(S(=O)(=O)N3CCCCC3)cc2)cc1 was read as Candida biofilm 6, ERb coact inh 10, ERa coact inh 5, FAK inh 5, ERa coact pot 120 and Smad3 FoxH1 inh -3.
`CC(C)OCCCn1c(=NC(=O)c2ccncc2)c(C#N)cc2c(=O)n3ccccc3nc21` gave Candida biofilm 2, ERb coact inh 14, ERa coact inh 12, FAK inh 7, ERa coact pot 91 and Smad3 FoxH1 inh 13.
For COc1ccc(C(=O)Nc2ccc(Cl)cc2C(=O)NCc2ccco2)cc1 the results were Candida biofilm 8, ERb coact inh 10, ERa coact inh 3, FAK inh -25, ERa coact pot 131 and Smad3 FoxH1 inh 10.
Screening Cc1cc(SCC(=O)N2CCCC2)nc2ccccc12 returned Candida biofilm 4, ERb coact inh -20, ERa coact inh 5, FAK inh 1, ERa coact pot 97 and Smad3 FoxH1 inh 23.
C[N+](C)(C)/N=C/c1ccc(O)c(O)c1 was read as Smad3 FoxH1 inh 13.
Screening CCCCCn1nc(C)c(/C=N\NC(=O)c2cc(C)oc2C)c1C returned Candida biofilm 8, ERb coact inh -3, ERa coact inh 4, FAK inh -1, ERa coact pot 104 and Smad3 FoxH1 inh 6.
For COc1ccc(CNC(=O)c2cc(-c3cccs3)on2)cc1 the results were Candida biofilm 11, ERb coact inh 51*[fluorescence artefact?], ERa coact inh 76*, FAK inh -5, ERa coact pot 156 and Smad3 FoxH1 inh 5.
For O=C(NCc1ccco1)c1ccc(Cn2c(=O)c3ccccc3n(Cc3cccc(Cl)c3)c2=O)cc1 the results were Candida biofilm -4, ERb coact inh 50, ERa coact inh 67*[fluorescence artefact?], FAK inh 2, ERa coact pot 61 and Smad3 FoxH1 inh -12.
`Cc1cc(NC(=O)c2ccccc2F)n(-c2nc3ccccc3[nH]2)n1` gave Candida biofilm 6, ERb coact inh 52*[fluorescence artefact?], ERa coact inh 53*[fluorescence artefact?], FAK inh 3, ERa coact pot 184 and Smad3 FoxH1 inh -4.
O=S(=O)(O)c1nc2ccccc2n1Cc1ccccc1 was read as Candida biofilm 8, ERb coact inh 63*, ERa coact inh 0, FAK inh -8, ERa coact pot 100 and Smad3 FoxH1 inh 12.
`CCOc1cc(C(=O)OCC(=O)NCc2ccco2)cc(OCC)c1OCC` gave Candida biofilm 7, ERb coact inh 45, ERa coact inh 57*[fluorescence artefact?], FAK inh 6, ERa coact pot 80 and Smad3 FoxH1 inh 2.
For CC1=c2c(oc3cc(O)c(Nc4c(C)cc(O)cc4O)c(C)c23)=CC(=O)C1=Nc1c(C)cc(O)cc1O the results were Smad3 FoxH1 inh -4.
For O=c1c2ccccc2nnn1CSc1nnc(-c2cccnc2)n1-c1ccccc1F the results were Candida biofilm -5, ERb coact inh -12, ERa coact inh -2, FAK inh 0, ERa coact pot 115 and Smad3 FoxH1 inh 0.
Screening COc1ccc(CCN2C(=O)CC(Sc3ncccc3C(=O)O)C2=O)cc1OC (centres undefined) returned Candida biofilm 0, ERb coact inh -2, ERa coact inh -5, FAK inh 1, ERa coact pot 103 and Smad3 FoxH1 inh 7.
For CN(C)CCNc1nc2c(c(=O)n(C)c(=O)n2C)n1C the results were Smad3 FoxH1 inh 4.
`COc1ccc(-c2noc(CSc3nnc(Cc4ccccc4)n3-c3cccc(C)c3)n2)cc1OC` gave Candida biofilm 5, ERb coact inh -1, ERa coact inh 2, FAK inh 1, ERa coact pot active[fluorescence artefact?] and Smad3 FoxH1 inh 4.

From PubChem BioAssay
